Results filed as inconclusive are left out. Activity calls are given as the source filed them. Calls come from the whole dose curve; as a rule, active = well fitted curve in the direction sought with a large enough effect; inconclusive = small, poorly fitted or top-dose-only effect, or another doubt; inactive = no such curve, though single readings can be large; an effect the other way counts as inactive or inconclusive.
How the values were obtained:
[1] = qHTS for Inhibitors of Ubiquitin-specific Protease USP2a Using CHOP2 as the Reporter: K633 Counterscreen (AID 652168); note: series mostly up to about 57 µM
In short: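 Cell-free interference counterscreen without USP2a: compounds pinned into enzyme-free buffer (20 mM Tris pH 8, 2 mM beta-mercaptoethanol, 0.05% Chaps), then DiUb K48-4IQF substrate added (100 nM stock); fluorescence read kinetically, Ex 525/Em 598.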

[2] = qHTS for Inhibitors of Ubiquitin-specific Protease USP2a Using CHOP2 as the Reporter: Cytotox Assay (AID 652170);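 note: HCT116 human colon cancer cells at 600 per well; series mostly up to about 46 µM; nearly all actives have a fitted effect of over 70% in size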
Excerpt: Homeostasis of cellular proteins is maintained through a combination of synthesis and degradation. The pathway that accounts for the majority of protein degradation is the ubiquitin-proteasomal pathway. Ubiquitin (Ub) is highly conserved in all cells and the generation of a multi-Ub chain typically targets proteins for degradation by the proteasome. However, ubiquitination is highly reversible and dynamic. Deubiquitination, the reverse process, is catalyzed through the action of enzymes referred to as isopeptidases or deubiquitinating enzymes (DUBs). This group of enzymes is collectively responsible for maintaining adequate pools of free ubiquitin and regulating the ubiquitination status of cellular proteins. The class of DUBs referred to as the ubiquitin-specific proteases (USP) family functions endoproteolytically to cleave Ub chains from a wide range of protein substrates. […] This assays monitors cell proliferation by quantitating the amount of ATP present by luciferase, which in the presence of ATP converts pro-luciferin into the luminescent luciferin product. A compound that inhibits cell proliferation would result in a decrease in luminescence. […]
5 uL of HCT116 (600 cells/well) were plated into a 1536 well plate and then incubated for 6 hr at 37 deg C, 5% CO2. […] Then, 3 uL of Cell Titer Glo is added, the plate is left at RT for 10 min, before luminescence is detected using the ViewLux.

[3] = molecular target: Ubiquitin carboxyl-terminal hydrolase 2 (Homo sapiens) (UniProt O75604); test: qHTS for Inhibitors of Ubiquitin-specific Protease USP2a Using CHOP2 as the Reporter: K484 Substrate (AID 652173);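 note: cleavage of internally quenched K48 di-ubiquitin substrate measured as rising fluorescence over time; nearly all actives have a fitted effect of over 70% in size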
Excerpt: Homeostasis of cellular proteins is maintained through a combination of synthesis and degradation. The pathway that accounts for the majority of protein degradation is the ubiquitin-proteasomal pathway. Ubiquitin (Ub) is highly conserved in all cells and the generation of a multi-Ub chain typically targets proteins for degradation by the proteasome. However, ubiquitination is highly reversible and dynamic. Deubiquitination, the reverse process, is catalyzed through the action of enzymes referred to as isopeptidases or deubiquitinating enzymes (DUBs). This group of enzymes is collectively responsible for maintaining adequate pools of free ubiquitin and regulating the ubiquitination status of cellular proteins. The class of DUBs referred to as the ubiquitin-specific proteases (USP) family functions endoproteolytically to cleave Ub chains from a wide range of protein substrates. […] Confirmed qHTS active compounds were tested in orthogonal USP2 assays utilizing a di-ubiquitin substrate labeled with a quencher on one ubiquitin and a fluorescent compound on the other, i.e. the substrate has internally quenched fluorescence or IQF (Lifesensors). In the presence of active USP2, the diubiquitin (DiUb) is cleaved and the fluorescence at 598 nm increases. […] Upon inhibition of USP2, the fluorescence signal from cleaved substrate increases less over time than in the absence of an inhibitor. […]

Measured: outcome

Sequence of Ubiquitin carboxyl-terminal hydrolase 2 (Homo sapiens) (O75604 whole entry, looked up): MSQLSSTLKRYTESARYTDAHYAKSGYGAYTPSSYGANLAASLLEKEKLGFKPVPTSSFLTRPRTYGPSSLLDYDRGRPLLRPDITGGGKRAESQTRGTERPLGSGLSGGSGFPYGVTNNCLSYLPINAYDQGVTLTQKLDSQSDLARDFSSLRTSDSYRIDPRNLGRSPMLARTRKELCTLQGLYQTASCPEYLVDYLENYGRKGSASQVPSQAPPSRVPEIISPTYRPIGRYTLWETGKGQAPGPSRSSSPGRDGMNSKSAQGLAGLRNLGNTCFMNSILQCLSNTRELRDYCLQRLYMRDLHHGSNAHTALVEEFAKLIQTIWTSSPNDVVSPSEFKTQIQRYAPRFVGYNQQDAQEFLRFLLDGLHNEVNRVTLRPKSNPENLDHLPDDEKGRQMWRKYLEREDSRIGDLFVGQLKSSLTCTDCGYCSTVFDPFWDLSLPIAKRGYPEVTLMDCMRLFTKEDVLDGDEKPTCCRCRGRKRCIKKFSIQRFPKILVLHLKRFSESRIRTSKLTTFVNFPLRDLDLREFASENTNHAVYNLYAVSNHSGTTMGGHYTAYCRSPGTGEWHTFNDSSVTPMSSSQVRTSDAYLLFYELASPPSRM

CC(=O)Nc1ccc(S(=O)(=O)Nc2cc(C)on2)cc1
inactive: all assays above

Reference: PubChem BioAssay (NCATS)
